Measured values published in PubChem BioAssay (Tox21).
Values joined by “and” are separate entries in the source; they are usually repeats but may differ in a detail not shown here. Identical values can stand only once. Inconclusive results are not listed. Entries that show only a call come without a potency. A structure can be active in one record and inactive in another. Active and inactive are the calls of the source. Unless noted, the call rests on the fitted dose curve.

Tests used:
[1] = Nuclear factor erythroid 2-related factor 2/antioxidant responsive element (Nrf2/ARE) small molecule agonists: qHTS cell viability counter screen in human keratinocytes (AID 1919968; active means well fitted curve in the direction sought with a large enough effect in the repeat runs; an effect the other way counts as inactive or inconclusive; further: nearly all actives have a fitted effect of over 55% in size)
Summary of the method: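 KeratinoSens cells (HaCaT keratinocytes stably carrying an ARE-luciferase reporter) were seeded at 1,500 cells/well and rested 5 h at 37 C/5% CO2. They were then exposed to compounds in DMSO for 23 h. Viability was read by CellTiter-Fluor fluorescence after 1 h.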

[2] = Nuclear factor erythroid 2-related factor 2/antioxidant responsive element (Nrf2/ARE) small molecule agonists: luciferase reporter gene qHTS assay in human keratinocytes (AID 1919969); further: nearly all actives have a fitted effect of over 35% in size; further: potency means the concentration at half of the fitted maximal effect
[3] = biological target: Gonadotropin-releasing hormone receptor (Homo sapiens) (UniProt P30968); experiment: Human gonadotropin-releasing hormone receptor (GnRHR) small molecule agonists, calcium flux assay in GnRHR-HEK293 cells (AID 1920063); further: nearly all actives have a fitted effect of over 35% in size
Summary of the method: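 HEK293 cells stably expressing human GnRHR were plated 18 h at 37 °C, loaded with calcium dye 1 h at 37 °C, then given compound in agonist mode; fluorescence (Ex/Em 480/540) read kinetically for 3 min at 1 s intervals.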

[4] = biological target: KiSS-1 receptor (Homo sapiens) (UniProt Q969F8); experiment: Human kisspeptin (KISS1R) small molecule agonists, calcium flux assay in KISS1R-HEK293 cells (AID 1920064; active means well fitted curve in the direction sought with a large enough effect in the repeat runs; an effect the other way counts as inactive or inconclusive)
Summary of the method: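 HEK293 cells stably expressing human KISS1R were plated 18 h at 37 °C, loaded with calcium dye for 1 h at 37 °C, then given compound by pin tool. Fluorescence (Ex/Em 480/540) was read kinetically for 3 min.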

[5] = G protein-coupled receptor (GPCR) small molecule agonists, calcium flux assay: HEK293 wild type cell line counter screen (AID 1920065)
Summary of the method: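 Cells were plated and cultured 18 h at 37 C/5% CO2, then loaded with calcium dye for 1 h at 37 C. Compounds in DMSO were pin-transferred in agonist mode, and fluorescence (Ex/Em 480/540) was read kinetically for 3 min at 1 s intervals.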

[6] = p53 small molecule agonists, cell-based qHTS assay with human liver microsomes (AID 1963577);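 further: p53 response element beta-lactamase reporter cells with liver microsomes plus NADPH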
Summary of the method: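 Metabolically competent format: test substances, human liver microsomes and NADPH (both 0.5 mg/mL final) incubated with p53RE-bla cells 16 h at 37 C. Beta-lactamase reporter signal then quantified by fluorescence.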

[7] = p53 small molecule agonists, cell-based qHTS assay with rat liver microsomes (AID 1963578)
Summary of the method: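 Each plate received p53RE-bla cells, then compound, then rat liver microsomes and NADPH (both 0.5 mg/mL final). Plates were held 16 h at 37 C, and beta-lactamase activity was detected with LiveBLAzer over 2 h.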

[8] = p53 small molecule agonists, cell-based qHTS assay with human liver microsomes: qHTS cell viability counter screen (AID 1963579); further: nearly all actives have a fitted effect of over 45% in size
Summary of the method: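 Tox21 library compounds, delivered from DMSO stocks, were tested on p53RE-bla cells together with 0.5 mg/mL human liver microsomes and 0.5 mg/mL NADPH (final) over 16 h at 37 C; CellTiter-Glo luminescence served as the cytotoxicity measure.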

[9] = p53 small molecule agonists, cell-based qHTS assay with rat liver microsomes: qHTS cell viability counter screen (AID 1963580); further: nearly all actives have a fitted effect of over 45% in size
Summary of the method: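 Viability is assessed in parallel with the p53 reporter read: HCT-116 p53RE-bla cells receive compounds plus rat microsomes and NADPH (0.5 mg/mL final apiece), incubate 16 h at 37 C, and then CellTiter-Glo luminescence is recorded.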

[10] = p53 small molecule agonists, cell-based qHTS assay: qHTS cell viability counter screen (AID 1963581); further: nearly all actives have a fitted effect of over 45% in size
Summary of the method: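 p53RE-bla HCT-116 cells were exposed to compounds for 16 h at 37 C; after the beta-lactamase FRET read in the same wells, CellTiter-Glo was added and luminescence (intracellular ATP) read after 30 min at room temperature.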

[11] = biological target: 5-hydroxytryptamine receptor 2A (Homo sapiens) (UniProt P28223); experiment: 5-hydroxytryptamine receptor 2A (HTR2A) small molecule agonists, cell-based qHTS assay (AID 1963587); further: nearly all actives have a fitted effect of over 30% in size
Summary of the method: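 CHO cells stably expressing human HTR2A, plated 18 h, loaded with calcium dye 1 h at 37 C. Agonist mode: compounds added and intracellular calcium fluorescence recorded kinetically for 2 min at 1 sec intervals.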

[12] = biological target: Muscarinic acetylcholine receptor M1 (Homo sapiens) (UniProt P11229); experiment: Cholinergic receptor muscarinic 1 (CHRM1) small molecule antagonists, cell-based qHTS assay (AID 1963588); further: nearly all actives have a fitted effect of over 40% in size; further: potency means the concentration at half of the fitted maximal effect
Summary of the method: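 CHRM1-CHO calcium-flux assay, antagonist mode. Cells were seeded 18 h, dye-loaded 1 h at 37 C and given compound for 5 min at RT, then acetylcholine was added at 50nM. FDSS fluorescence was read 3 min; 15 concentrations, three runs.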

[13] = biological target: Muscarinic acetylcholine receptor M1 (Homo sapiens) (UniProt P11229); experiment: Cholinergic receptor muscarinic 1 (CHRM1) small molecule agonists, cell-based qHTS assay (AID 1963589); further: nearly all actives have a fitted effect of over 35% in size
Summary of the method: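 CHO cells stably expressing human CHRM1, seeded 18 h at 37 C/5% CO2, dye-loaded 1 h at 37 C, then given compound in agonist mode; intracellular calcium fluorescence read kinetically at 1 s intervals. Fifteen concentrations, three independent runs.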

[14] = cAMP Responsive Elements (CRE) small molecule agonists, cell-based qHTS assay (AID 1963590)
Summary of the method: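 CRE-bla HEK 293T cells in DMEM with 10% dialyzed FBS, NEAA, pyruvate and 25 mM HEPES were plated 18 h at 37 C/5% CO2, then exposed to compounds in DMSO for 3 h before LiveBLAzer B/G FRET substrate addition.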

[15] = cAMP Responsive Elements (CRE) small molecule antagonists, cell-based qHTS assay (AID 1963591; active means well fitted inhibition curve with a large enough effect in the signal ratio in the repeat runs, not every such curve was filed as active; the % refers to the signal ratio)
Summary of the method: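 CRE-bla HEK293T cells were plated 18 h at 37 °C/5% CO2, pinned with compound in DMSO, then stimulated with NKH477 at 0.25 uM final for 3 h. LiveBLAzer B/G FRET substrate was added and plates incubated 2 h at room temperature.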

[16] = biological target: Beta-2 adrenergic receptor (Homo sapiens) (UniProt P07550); experiment: Adrenergic beta2 receptor (ADRB2) small molecule antagonists, cell-based qHTS assay (AID 1963592); further: nearly all actives have a fitted effect of over 50% in size; further: potency means the concentration at half of the fitted maximal effect
Summary of the method: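 Cells (CHO, stable ADRB2 overexpression) incubated 18-20hr at 37C; compounds added from DMSO; agonist mix (1nM isoproterenol, 100uM IBMX, 25uM Ro-20-1724) added; 0.5hr RT; d2-cAMP and anti-cAMP-cryptate added; 1hr RT; 665/615 nm read.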

[17] = biological target: Beta-2 adrenergic receptor (Homo sapiens) (UniProt P07550); experiment: Adrenergic beta2 receptor (ADRB2) small molecule agonists, cell-based qHTS assay (AID 1963593);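 further: CHO cells stably overexpressing human ADRB2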
Summary of the method: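 CHO cells stably over-expressing ADRB2 were plated overnight at 37C, then dosed with compounds plus a stimulation mix containing 100uM IBMX and 25uM Ro-20-1724 for 0.5hr at room temperature. cAMP was measured by HTRF competition, 1hr.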

[18] = biological target: D(2) dopamine receptor (Homo sapiens) (UniProt P14416); experiment: Dopamine D2 receptor (DRD2) small molecule antagonists, cell-based qHTS assay (AID 1963595; active means well fitted inhibition curve with a large enough effect in the signal ratio in the repeat runs, with a control signal flat; the % refers to the signal ratio)
Summary of the method: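 Antagonist mode in DRD2-HEK293 cells: after compound addition with 0.1 mM Ro20-1724, cells received quinpirole (12 nM) and NKH477 (200 nM) for 30 min at room temperature; HTRF cAMP read after 1 h detection.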

[19] = biological target: D(2) dopamine receptor (Homo sapiens) (UniProt P14416); experiment: Dopamine D2 receptor (DRD2) small molecule agonists, cell-based qHTS assay (AID 1963594); further: nearly all actives have a fitted effect of over 35% in size
Summary of the method: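 HEK293 cells stably expressing human DRD2, pre-treated with PDE inhibitor Ro20-1724 (0.1 mM final) and compound 10 min at room temperature, then stimulated with NKH477 (200nM […]) for 30 min. cAMP read by HTRF (665/620 nm).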

[20] = p53 small molecule agonists, cell-based qHTS assay (AID 1963582; active means well fitted activation curve with a large enough effect in the signal ratio in the repeat runs, not every such curve was filed as active; the % refers to the signal ratio)
Summary of the method: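 p53RE-bla beta-lactamase reporter cells rested 5 h at 37 C/5% CO2, then received compounds in DMSO by pin transfer and were incubated 16 h at 37 C. LiveBLAzer B/G FRET substrate was loaded for 2 h at room temperature before fluorescence reading.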

Sequence of D(2) dopamine receptor (Homo sapiens) (P14416 whole entry, looked up): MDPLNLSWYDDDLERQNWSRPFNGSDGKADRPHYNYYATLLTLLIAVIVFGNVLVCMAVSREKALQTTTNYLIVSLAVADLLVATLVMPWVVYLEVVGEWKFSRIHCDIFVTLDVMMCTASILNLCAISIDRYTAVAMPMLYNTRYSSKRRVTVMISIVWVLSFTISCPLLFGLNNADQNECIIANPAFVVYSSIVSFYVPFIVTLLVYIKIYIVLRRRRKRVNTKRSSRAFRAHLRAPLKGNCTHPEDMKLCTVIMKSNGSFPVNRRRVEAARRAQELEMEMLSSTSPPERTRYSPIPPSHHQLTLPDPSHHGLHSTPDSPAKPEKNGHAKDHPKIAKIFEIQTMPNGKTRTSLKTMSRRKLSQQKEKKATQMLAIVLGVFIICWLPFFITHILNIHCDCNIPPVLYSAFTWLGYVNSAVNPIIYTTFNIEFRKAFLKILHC
Sequence of 5-hydroxytryptamine receptor 2A (Homo sapiens) (P28223 whole entry, looked up): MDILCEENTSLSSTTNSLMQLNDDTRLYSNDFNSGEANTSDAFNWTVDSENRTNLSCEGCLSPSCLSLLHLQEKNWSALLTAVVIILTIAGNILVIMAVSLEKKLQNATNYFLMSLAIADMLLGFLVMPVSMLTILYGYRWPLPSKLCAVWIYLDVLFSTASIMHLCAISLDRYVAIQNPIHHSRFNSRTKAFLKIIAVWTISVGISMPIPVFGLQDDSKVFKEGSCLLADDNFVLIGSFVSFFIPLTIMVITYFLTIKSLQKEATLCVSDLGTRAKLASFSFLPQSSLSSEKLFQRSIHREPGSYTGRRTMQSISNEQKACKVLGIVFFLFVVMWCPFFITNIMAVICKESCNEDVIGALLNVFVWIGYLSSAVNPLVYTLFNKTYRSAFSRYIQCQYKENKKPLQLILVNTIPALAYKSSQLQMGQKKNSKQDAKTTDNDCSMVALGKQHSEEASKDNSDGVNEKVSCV
Sequence of Beta-2 adrenergic receptor (Homo sapiens) (P07550 whole entry, looked up): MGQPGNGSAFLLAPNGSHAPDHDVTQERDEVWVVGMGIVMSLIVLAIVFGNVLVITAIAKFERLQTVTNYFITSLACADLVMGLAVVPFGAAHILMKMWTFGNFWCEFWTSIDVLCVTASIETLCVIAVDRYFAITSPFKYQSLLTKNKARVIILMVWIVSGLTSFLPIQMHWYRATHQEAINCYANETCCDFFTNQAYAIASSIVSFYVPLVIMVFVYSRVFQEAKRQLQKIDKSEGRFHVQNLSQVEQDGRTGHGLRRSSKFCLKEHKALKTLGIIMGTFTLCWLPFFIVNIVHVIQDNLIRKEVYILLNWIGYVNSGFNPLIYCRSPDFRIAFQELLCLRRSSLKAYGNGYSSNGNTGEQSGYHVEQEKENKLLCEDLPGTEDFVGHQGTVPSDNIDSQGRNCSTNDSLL
Sequence of Gonadotropin-releasing hormone receptor (Homo sapiens) (P30968 whole entry, looked up): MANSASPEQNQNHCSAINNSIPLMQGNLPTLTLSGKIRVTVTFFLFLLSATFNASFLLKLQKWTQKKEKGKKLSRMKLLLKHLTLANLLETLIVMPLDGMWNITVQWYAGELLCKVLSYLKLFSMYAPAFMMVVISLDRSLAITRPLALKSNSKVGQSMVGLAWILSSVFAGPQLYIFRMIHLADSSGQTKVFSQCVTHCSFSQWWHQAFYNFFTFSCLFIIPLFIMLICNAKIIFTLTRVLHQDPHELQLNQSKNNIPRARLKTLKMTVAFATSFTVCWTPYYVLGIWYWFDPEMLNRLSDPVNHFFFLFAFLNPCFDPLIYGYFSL
Sequence of Muscarinic acetylcholine receptor M1 (Homo sapiens) (P11229 whole entry, looked up): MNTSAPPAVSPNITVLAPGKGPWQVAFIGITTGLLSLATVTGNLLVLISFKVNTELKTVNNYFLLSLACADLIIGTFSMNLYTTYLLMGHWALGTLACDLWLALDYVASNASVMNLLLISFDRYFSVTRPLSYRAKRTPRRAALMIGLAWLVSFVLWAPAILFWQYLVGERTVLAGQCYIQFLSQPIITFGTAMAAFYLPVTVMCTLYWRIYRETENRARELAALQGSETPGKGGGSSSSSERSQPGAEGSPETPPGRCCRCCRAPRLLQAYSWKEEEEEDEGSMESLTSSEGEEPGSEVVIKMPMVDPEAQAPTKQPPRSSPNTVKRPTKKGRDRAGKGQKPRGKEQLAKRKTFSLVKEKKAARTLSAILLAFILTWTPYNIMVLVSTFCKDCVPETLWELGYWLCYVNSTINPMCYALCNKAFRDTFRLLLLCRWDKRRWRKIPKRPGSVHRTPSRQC
Sequence of KiSS-1 receptor (Homo sapiens) (Q969F8 whole entry, looked up): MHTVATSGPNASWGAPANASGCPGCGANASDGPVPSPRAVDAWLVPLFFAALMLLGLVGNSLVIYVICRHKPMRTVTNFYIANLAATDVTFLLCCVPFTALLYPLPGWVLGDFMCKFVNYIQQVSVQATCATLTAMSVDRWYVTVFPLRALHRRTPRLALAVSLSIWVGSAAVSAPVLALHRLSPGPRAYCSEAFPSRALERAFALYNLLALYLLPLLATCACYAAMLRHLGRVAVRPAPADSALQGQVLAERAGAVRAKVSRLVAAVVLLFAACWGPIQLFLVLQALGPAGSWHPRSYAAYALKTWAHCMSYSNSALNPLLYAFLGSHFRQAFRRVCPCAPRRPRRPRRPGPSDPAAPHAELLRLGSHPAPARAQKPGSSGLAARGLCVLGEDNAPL

Structure (SMILES)	Potency [1]	Potency [2]	Potency [3]	Potency [4]	Potency [5]	Potency [6]	Potency [7]	Potency [8]	Potency [9]	Potency [10]	Potency [11]	Potency [12]	Potency [13]	Potency [14]	Potency [15]	Potency [16]	Potency [17]	Potency [18]	Potency [19]	Potency [20]
C=C(C)C(N)=O	inactive	inactive	inactive	inactive	inactive	inactive	inactive	inactive	inactive	inactive	inactive	847 nM (active) and inactive	inactive	inactive	inactive	inactive	inactive	inactive	–	–
CCCCCCO	inactive	inactive	inactive	inactive	inactive	inactive	inactive	inactive	inactive	inactive	inactive	inactive	inactive	–	inactive	inactive	–	inactive	inactive	–
O=C1O[C@H]([C@H](O)CO)C(O)=C1O	inactive	inactive	inactive	inactive	inactive	inactive	inactive	inactive	inactive	inactive	–	–	–	inactive	inactive	–	inactive	inactive	inactive	inactive
N[C@@H](Cc1cc(I)c(Oc2ccc(O)c(I)c2)c(I)c1)C(=O)O	inactive	inactive	inactive	inactive	inactive	inactive	inactive	inactive	inactive	inactive	–	–	–	inactive	inactive	inactive	–	inactive	–	inactive
CC1(C)[C@@H](O[C@H]2O[C@H](C(=O)O)[C@@H](O)[C@H](O)[C@H]2O[C@@H]2O[C@H](C(=O)O)[C@@H](O)[C@H](O)[C@H]2O)CC[C@]2(C)[C@H]3C(=O)C=C4[C@@H]5C[C@@](C)(C(=O)O)CC[C@]5(C)CC[C@@]4(C)[C@]3(C)CC[C@@H]12	inactive	inactive	inactive	inactive	inactive	inactive	inactive	inactive	inactive	inactive	–	–	–	inactive	inactive	inactive	–	inactive	inactive	inactive
OCCOCCN1CCN(C(c2ccccc2)c2ccc(Cl)cc2)CC1 (stereo unspecified)	inactive	inactive	inactive	inactive	inactive	inactive	inactive	inactive	inactive	inactive	inactive	7.38 µM (active)	inactive	inactive	inactive	inactive and 26.6 µM (active)	–	inactive	inactive	–
O=C(O)CCCCC1CCSS1 (stereo unspecified)	inactive	5.44 µM (active) and inactive	inactive	inactive	inactive	inactive	inactive	inactive	inactive	inactive	–	–	–	inactive	–	inactive	–	inactive	inactive	inactive
CCCCC/C=C\C/C=C\CCCCCCCC(=O)O	inactive	60.1 µM (active) and 68.6 µM (active)	inactive	inactive	inactive	inactive	inactive	inactive	inactive	inactive	inactive	inactive	inactive	–	–	inactive	inactive	–	inactive	–
